PubChem BioAssay (Tox21)
Records with an inconclusive call do not appear. Calls of active or inactive are those of the source. Unless noted, calls follow the shape of the dose curve; as a rule, active = well fitted curve in the direction sought with a large enough effect in the repeat runs; inconclusive = weak or mixed curves; inactive = no such curve, though single readings can be large; an effect the other way counts as inactive or inconclusive.

How the values were obtained:
[1] = A CellTox Green Cytotoxicity Assay to monitor cytotoxicity in HepG2 cells - 32 hour (AID 1224883); also: nearly all actives have a fitted effect of over 50% in size
How it was run: (§1)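 Fluorescent DNA-binding dye, 600 HepG2 cells/well, 5 h preincubation then compound in DMSO; same plates read at 0–40 h, 37 C.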

[2] = A CellTox Green Cytotoxicity Assay to monitor cytotoxicity in HEK293 cells - 8 hour (AID 1224884); also: nearly all actives have a fitted effect of over 35% in size
How it was run: (§2)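 Homogeneous no-lysis format: HEK293 cell suspension mixed with CellTox Green reagent, seeded, incubated 5 h at 37 C/5% CO2, then dosed by pintool with compound in DMSO.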

[3] = qHTS RealTime-Glo MT Cell Viability Assay in HepG2 cells - 16 hour (AID 1224885); also: nearly all actives have a fitted effect of over 50% in size
How it was run: (§3)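 HepG2 suspension premixed with RealTime-Glo reagents is plated at 600 cells per well and left 5 h at 37 C/5% CO2. Compounds in DMSO then go in, and bioluminescence reflecting viable cell number is recorded over 40 h.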

[4] = qHTS RealTime-Glo MT Cell Viability Assay in HEK293 cells - 24 hour (AID 1224886); also: top concentration of the series differs between compounds; nearly all actives have a fitted effect of over 50% in size
How it was run: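 Reads taken at 0, 8, 16, 24, 32 and 40 h from the same wells. HEK293 cells (600/well) carried RealTime-Glo reagents from seeding, with compound added after a 5 h settle at 37 C.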

[5] = qHTS RealTime-Glo MT Cell Viability Assay in HEK293 cells - 8 hour (AID 1224887); also: top concentration of the series differs between compounds; nearly all actives have a fitted effect of over 50% in size
How it was run: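 Measured as luminescence from the same continuously cultured HEK293 wells at successive time points (0, 8, 16, 24, 32, 40 h) after compound addition. Reagent present from seeding; dosing at 5 h; incubation 37 C.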

[6] = A CellTox Green Cytotoxicity Assay to monitor cytotoxicity in HEK293 cells - 16 hour (AID 1224888); also: nearly all actives have a fitted effect of over 35% in size
How it was run: as §2

[7] = qHTS RealTime-Glo MT Cell Viability Assay in HepG2 cells - 0 hour (AID 1224889); also: nearly all actives have a fitted effect of over 50% in size
How it was run: as §3

[8] = A CellTox Green Cytotoxicity Assay to monitor cytotoxicity in HepG2 cells - 8 hour (AID 1224890); also: nearly all actives have a fitted effect of over 45% in size
How it was run: as §1

[9] = qHTS assay to identify small molecule antagonists of the estrogen receptor alpha (ER-alpha) signaling pathway using the BG1 cell line in the presence of 0.1 nM 17-beta-estradiol - cell viability counter screen (AID 1259241); also: nearly all actives have a fitted effect of over 40% in size
How it was run: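 CellTiter-Fluor read (30 min, 37C) on ER-alpha/ERE-luc VM7Luc4E2 cells; 22 hr compound treatment; agonist 0.1 nM E2 final; same-well multiplex.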

[10] = qHTS assay to identify small molecule antagonists of the androgen receptor (AR) signaling pathway using the MDA cell line in the presence of 0.5 nM R1881 - cell viability counter screen (AID 1259242); also: nearly all actives have a fitted effect of over 45% in size
How it was run: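 Human breast carcinoma MDA-kb2 cells, cultured without CO2, receive compounds alongside 0.5 nM (final) R1881 agonist. After 16 hr at 37C, viability is taken as live-cell protease signal.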

[11] = biological target: Estrogen receptor (Homo sapiens) (UniProt P03372); experiment: qHTS assay to identify small molecule antagonists of the estrogen receptor alpha (ER-alpha) signaling pathway using the BG1 cell line in the presence of 0.1 nM 17-beta-estradiol (AID 1259244); also: nearly all actives have a fitted effect of over 50% in size
Estrogen receptor (Homo sapiens), sequence (P03372 whole entry, looked up): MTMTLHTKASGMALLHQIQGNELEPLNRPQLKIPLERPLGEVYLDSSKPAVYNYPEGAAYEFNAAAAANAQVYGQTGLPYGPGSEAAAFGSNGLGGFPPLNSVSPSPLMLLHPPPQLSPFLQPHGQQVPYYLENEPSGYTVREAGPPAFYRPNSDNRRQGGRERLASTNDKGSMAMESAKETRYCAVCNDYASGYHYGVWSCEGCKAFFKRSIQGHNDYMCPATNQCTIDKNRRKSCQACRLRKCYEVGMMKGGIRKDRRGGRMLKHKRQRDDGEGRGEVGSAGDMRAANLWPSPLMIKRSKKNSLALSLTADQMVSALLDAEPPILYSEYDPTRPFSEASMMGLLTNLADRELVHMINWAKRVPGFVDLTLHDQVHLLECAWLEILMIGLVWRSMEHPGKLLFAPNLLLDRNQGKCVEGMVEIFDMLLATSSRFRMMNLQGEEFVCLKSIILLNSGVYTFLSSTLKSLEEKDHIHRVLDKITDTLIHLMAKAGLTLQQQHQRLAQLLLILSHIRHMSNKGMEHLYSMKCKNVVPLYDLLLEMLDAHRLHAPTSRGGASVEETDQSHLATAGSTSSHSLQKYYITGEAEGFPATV
How it was run: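 Seeding of stripped-serum-adapted VM7Luc4E2 cells, 24 h attachment, compound transfer, then 0.1 nM final 17beta-estradiol; after 22 h incubation, ONE-Glo reagent and luminescence reading.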

[12] = qHTS assay to identify small molecule HDAC inhibitors (AID 1259364);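 also: wild-type HCT-116 cells with endogenous class I/II HDAC activity; top concentration of the series differs between compounds; nearly all actives have a fitted effect of over 45% in size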
How it was run: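 After a 2 hr compound incubation (37C, 5% CO2), HCT-116 cells seeded at 1,500/well the day before received HDAC-Glo reagent; signal read as luminescence after 30 min at room temperature.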

[13] = qHTS assay to identify small molecule agonists of the sonic hedgehog signaling (Shh) pathway - cell viability counter screen (AID 1259366); also: nearly all actives have a fitted effect of over 50% in size
How it was run: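 Fluorescence from CellTiter-Fluor reports live cells in this counter screen. NIH/3T3-derived Gli1-Luc reporter cells receive test compounds for 24hr at 37C; reagent goes in at 23hr.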

[14] = qHTS assay to identify small molecule antagonists of the sonic hedgehog signaling (Shh) pathway - cell viability counter screen (AID 1259367); also: nearly all actives have a fitted effect of over 55% in size
How it was run: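 Cytotoxicity was assessed in parallel with Shh reporter activity by measuring live-cell protease fluorescence (CellTiter-Fluor) in NIH/3T3 cells stably carrying Gli1-Luc, treated with compound under conditioned medium stimulation for 23 hr plus 1 hr reagent incubation.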

[15] = qHTS assay to identify small molecule agonists of the sonic hedgehog signaling (Shh) pathway (AID 1259368; calls by dose curve;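 also: NIH/3T3-derived 3T3Gli1-Luc cells carrying a stable Gli1-driven firefly luciferase reporter; series mostly up to about 92 µM; nearly all actives have a fitted effect of over 15% in size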)
How it was run: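 Stable NIH/3T3 Gli1-Luc reporter clone; 24 hr cpd exposure after a 4 hr settling period; luminescence endpoint.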

[16] = qHTS assay to identify small molecule antagonists of the sonic hedgehog signaling (Shh) pathway (AID 1259369; calls by dose curve; also: nearly all actives have a fitted effect of over 45% in size)
How it was run: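 Gli1 transcriptional reporter (firefly Luc) in NIH/3T3 background, conditioned-medium activated. 24hr exposure, luminescence endpoint.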

[17] = biological target: Androgen receptor (Homo sapiens) (UniProt P10275); experiment: qHTS assay to identify small molecule antagonists of the androgen receptor (AR) signaling pathway using the MDA cell line in the presence of 0.5 nM R1881 (AID 1259243); also: nearly all actives have a fitted effect of over 50% in size
Androgen receptor (Homo sapiens), sequence (P10275 whole entry, looked up): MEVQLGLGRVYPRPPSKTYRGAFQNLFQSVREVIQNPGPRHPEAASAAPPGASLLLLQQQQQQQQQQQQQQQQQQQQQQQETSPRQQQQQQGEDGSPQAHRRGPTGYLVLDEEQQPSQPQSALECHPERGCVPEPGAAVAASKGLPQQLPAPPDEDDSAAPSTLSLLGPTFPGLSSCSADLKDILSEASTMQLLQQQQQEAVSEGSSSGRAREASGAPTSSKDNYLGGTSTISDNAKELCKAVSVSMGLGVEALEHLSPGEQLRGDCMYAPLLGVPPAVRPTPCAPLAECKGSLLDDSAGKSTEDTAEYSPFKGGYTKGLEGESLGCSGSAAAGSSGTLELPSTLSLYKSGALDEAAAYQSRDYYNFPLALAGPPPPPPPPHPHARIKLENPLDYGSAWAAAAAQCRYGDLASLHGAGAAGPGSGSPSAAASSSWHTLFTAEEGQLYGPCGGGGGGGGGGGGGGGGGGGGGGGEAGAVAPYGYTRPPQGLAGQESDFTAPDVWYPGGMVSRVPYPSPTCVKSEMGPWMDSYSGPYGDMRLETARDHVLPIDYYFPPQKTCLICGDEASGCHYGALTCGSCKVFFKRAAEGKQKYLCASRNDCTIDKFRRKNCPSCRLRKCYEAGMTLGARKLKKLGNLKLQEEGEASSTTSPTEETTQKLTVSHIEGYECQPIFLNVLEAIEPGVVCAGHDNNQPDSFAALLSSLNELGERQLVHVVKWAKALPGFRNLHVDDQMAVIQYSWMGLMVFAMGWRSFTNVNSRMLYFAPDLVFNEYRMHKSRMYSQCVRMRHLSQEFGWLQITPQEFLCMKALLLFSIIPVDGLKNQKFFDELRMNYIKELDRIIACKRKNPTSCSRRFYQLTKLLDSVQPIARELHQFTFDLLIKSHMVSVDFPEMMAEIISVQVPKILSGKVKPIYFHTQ
How it was run: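 Cells: MDA-kb2 (MMTV-luc). Stimulus: 0.5 nM R1881. Time: 16 hr, 37C, no CO2. Detection: ONE-Glo luminescence after 30 min at RT.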

[18] = qHTS assay to identify small molecule HDAC inhibitors - cell viability counter screen (AID 1259365)
How it was run: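 To flag cytotoxic hits, 1,500 wild-type HCT-116 cells per well, plated the day before, receive test compounds for 2hr at 37 C before CellTiter-Glo reagent and a luminescence read.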

[19] = biological target: Estrogen receptor beta (Homo sapiens) (UniProt Q92731); experiment: qHTS assay to identify small molecule agonists of the estrogen receptor beta (ER-beta) signaling pathway (AID 1259377; active = well fitted activation curve with a large enough effect in the signal ratio in the repeat runs, not every such curve was filed as active; the % refers to the signal ratio)
Estrogen receptor beta (Homo sapiens), sequence (Q92731 whole entry, looked up): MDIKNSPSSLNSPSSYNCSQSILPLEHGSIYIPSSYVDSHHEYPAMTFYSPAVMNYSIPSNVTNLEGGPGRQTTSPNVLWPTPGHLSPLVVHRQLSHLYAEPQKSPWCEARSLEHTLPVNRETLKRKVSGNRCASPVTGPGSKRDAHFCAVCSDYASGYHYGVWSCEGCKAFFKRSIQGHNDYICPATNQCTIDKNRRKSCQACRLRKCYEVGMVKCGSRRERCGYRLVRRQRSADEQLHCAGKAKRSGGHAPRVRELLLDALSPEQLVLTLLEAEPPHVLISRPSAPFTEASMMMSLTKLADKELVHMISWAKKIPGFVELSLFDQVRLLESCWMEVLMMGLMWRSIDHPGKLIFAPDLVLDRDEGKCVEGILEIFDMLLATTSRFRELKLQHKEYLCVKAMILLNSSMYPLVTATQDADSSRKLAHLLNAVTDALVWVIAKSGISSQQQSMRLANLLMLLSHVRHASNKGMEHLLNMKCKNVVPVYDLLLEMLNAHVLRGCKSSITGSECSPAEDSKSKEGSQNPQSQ
How it was run: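 Screening used GripTite ER-beta-UAS-bla cells held in 2% charcoal-stripped FBS medium. After overnight (16 hr) compound incubation at 37C, beta-lactamase activity was detected with a FRET substrate by fluorescence.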

[20] = qHTS assay to identify small molecule phospholipidosis (PLD) inducers (AID 1259344; active = well fitted curve in the direction sought with a large enough effect; an effect the other way counts as inactive or inconclusive)
How it was run: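 Cells (HepG2, 900 per well) attach for 4 h, receive LipidTOX Red and compound together, incubate 24 h at 37 C, are fixed 30 min with paraformaldehyde/Hoechst, then imaged at one site per well.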

Measured: Potency

CC(=[OH+])/C=C(/C)[O-].CC(=[OH+])/C=C(\C)[O-].CC(=[OH+])/C=C(\C)[O-].[Fe]
inactive: [1] | [2] | [3] | [4] | [5] | [6] | [7] | [8] | [9] | [10] | [11] | [12] | [13] | [14] | [15] | [16]

Cn1[nH]nnc1=S
inactive: [1] | [2] | [3] | [4] | [5] | [6] | [7] | [8] | [9] | [10] | [11] | [12] | [13] | [15]

CC(C)CBr
inactive: [1] | [2] | [3] | [4] | [5] | [6] | [7] | [8] | [9] | [10] | [17] | [11] | [12] | [18] | [13] | [14] | [16] | [19]

CC(C)(COCC1CO1)COCC1CO1 (stereo unspecified)
inactive: [1] | [2] | [3] | [4] | [5] | [6] | [7] | [8] | [9] | [10] | [11] | [12] | [13] | [14] | [19]

CC(=O)Nc1ccc2c(c1)Cc1ccccc1-2
inactive: [1] | [2] | [3] | [4] | [5] | [6] | [7] | [8] | [9] | [10] | [11] | [13] | [14] | [15] | [16]

ClC1=C(Cl)[C@]2(Cl)[C@@H]3[C@@H](Cl)[C@@H](Cl)C[C@@H]3[C@@]1(Cl)C2(Cl)Cl
inactive: [1] | [2] | [3] | [4] | [5] | [6] | [7] | [8] | [9] | [10] | [11] | [12] | [18] | [13] | [14] | [15] | [16] | [19]

N#C/C=C/c1ccccc1
inactive: [1] | [2] | [3] | [4] | [5] | [6] | [7] | [8] | [9] | [10] | [17] | [11] | [12] | [18] | [13] | [14] | [15] | [16]

Clc1ccc(-c2ccccc2)cc1
inactive: [1] | [2] | [3] | [4] | [5] | [6] | [7] | [8] | [9] | [10] | [11] | [12] | [18] | [13] | [14] | [16] | [19]

COC[C@H](C)N(C(=O)CCl)c1c(C)csc1C
inactive: [1] | [2] | [3] | [4] | [5] | [6] | [7] | [8] | [9] | [10] | [11] | [12] | [18] | [13] | [14] | [15] | [16] | [19]

CN(CCCC(O)c1cccnc1)N=O (stereo unspecified)
inactive: [1] | [2] | [3] | [4] | [5] | [6] | [7] | [8] | [10] | [11] | [12] | [13] | [14] | [15] | [16] | [19]

CCOCCOC(C)=O
inactive: [1] | [2] | [3] | [4] | [5] | [6] | [7] | [8] | [10] | [11] | [20] | [12] | [13] | [14] | [15]

CC(=[OH+])/C=C(/C)[O-].CC(=[OH+])/C=C(\C)[O-].CC(=[OH+])/C=C(\C)[O-].[Al]
inactive: [1] | [2] | [3] | [4] | [5] | [6] | [7] | [8] | [9] | [11] | [12] | [18] | [13] | [14] | [15] | [16]

CC(C)CC(C)N (stereo unspecified)
inactive: [1] | [2] | [3] | [4] | [5] | [6] | [7] | [8] | [10] | [11] | [12] | [18] | [13] | [15] | [16]

COc1ccc([N+](=O)[O-])cc1O
inactive: [1] | [2] | [3] | [4] | [5] | [6] | [7] | [8] | [10] | [11] | [12] | [18] | [13] | [15] | [16]
